Growth data for 27 molecules are collected here from PubChem BioAssay (NCI).

Structures are written as SMILES. Compounds without any hit were thinned out: in the full panel of roughly 83,000, 20% have a hit.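 Each cell line was grown in a 96-well plate and treated with one concentration of compound for 48 hours. Values below 10 were considered active.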 A number with no mark means an inactive call. Calls of active or inactive are those of the source.

This test relates to UO-31 renal. Nature of the test: NCI-60 one-dose screen, 48 h (100 = growth as untreated, 0 = no growth, -100 = all killed). To be noted: 10 µM unless noted.
On to `O=S(=O)(NCCNc1nccc(-n2cnc3ccccc32)n1)c1ccc(Br)cc1`, for which the growth was 79.8%.

Take `CC1(C)CC[C@]23CC[C@]4(C)[C@H](CC[C@@H]5[C@@]6(C)CCCN(CO)C(C)(C)[C@@H]6CC[C@]54C)[C@H]2[C@H]1OC3`: the growth was 76.7%.

Regarding `O=C1[C@H]2Cc3c([nH]c4ccccc34)[C@@H](c3ccc(Br)cc3)N2C(=O)CN1C1CCN(CC2CCCCC2)CC1`, the growth was 12.3%.

Regarding `COc1ccc([C@H]2c3[nH]c4ccccc4c3C[C@H]3C(=O)N(C4CCN(Cc5c(Cl)cccc5Cl)CC4)CC(=O)N23)c(OC)c1`, the growth was 53.7%.

Take `NS(=O)(=O)c1ccc(Nc2nc(Nc3ccccc3)nc3nnc(SCC(=O)NC4CCCCC4)n23)cc1`: the growth was 80.8%.

Consider `O=C(NNc1nc2cc(F)ccc2n2c(CN3CCC(O)C3)ccc12)c1cnccn1` (configuration not stated), for which the growth is 11%.

As for `CCN(CC)c1cn(-c2ccc(S(N)(=O)=O)cc2)nn1`, the growth was 91.8%.

Turning to `O=[N+]([O-])c1cc(/C=N/Nc2nc(N/N=C/c3ccc(Cl)c([N+](=O)[O-])c3)nc(N3CCCCC3)n2)ccc1Cl`, the growth is 47.5%.

In the case of `CC(=O)Nc1cccc(Nc2nc(N[C@@H](C)c3ccccc3)c3ccccc3n2)c1`, the growth was 19.2%.

Consider `COc1ccc(COc2ccc(/C=C3\C(=O)Nc4ccccc43)cc2OC)cc1`, for which the growth is 80.4%.

`CCNC(=O)Oc1ccc(/C(=C(/C)c2ccccc2)c2ccc(OCCN3CCCCCC3)cc2)cc1`: the growth was -20.3% (active).

Regarding `COc1cc(/C=N/NC(=O)c2cn(C3CC3)c3c(OC)c(N4CC5CCCNC5C4)c(F)cc3c2=O)ccc1O` (configuration not stated), the growth is 81.1%.

`CC(C)c1ccc(NCc2cn(-c3ccc(C(=O)O)cc3)nc2-c2cc(C(F)(F)F)cc(C(F)(F)F)c2)cc1`: the growth was 78.6%.

As to `C[C@@H]1C[C@H]2C(=O)O[C@@H](C)C(NC(=O)[C@H](Cc3cc(F)cc(F)c3)NC(=O)Nc3ccc(Cl)cc3F)C(=O)N3CCC[C@H]3C(=O)N3CCCC[C@H]3C(=O)N[C@@H](CO)C(=O)N2C1` (some centres not stated), the growth was 34.9%.

Consider `CC(=O)O[C@@H]1C(=O)N(c2cnccn2)[C@H]1c1ccccc1[N+](=O)[O-]`, for which the growth was 27.7%.

Take `C=C1CC[C@@H]2[C@]3(C)COC(c4ccccc4)O[C@@H]3CC[C@@]2(C)[C@@H]1C/C=C1/C(=O)OC[C@H]1O` (some centres not stated): the growth is 75.7%.

`Nc1nc(-c2cccc([N+](=O)[O-])c2)c(N=Nc2cccc([N+](=O)[O-])c2)s1`: the growth is 13.5%.

In the case of `Nc1cc(F)ccc1NC(=O)c1ccc(NC(=O)C/C=C/c2cccnc2)cc1`, the growth is 52.6%.

In the case of `CCc1nn2c(C)cc(C)nc2c1Cc1ccc(/C=C/CN2CCN(CCOCCOCCN3CCN(C/C=C/c4ccc(Cc5c(CC)nn6c(C)cc(C)nc56)cc4)CC3)CC2)cc1`, the growth was -95.9% (active).

`COc1ccc(NC(=O)CSc2nnc(-c3ccc4nc(-c5ccccc5)[nH]c4c3)o2)cc1`: the growth is 85.7%.

In the case of `COc1ccc(N2C(=O)c3cc(Cl)ccc3NC2SCc2ccccc2)cc1` (configuration not stated), the growth was 63.8%.

For `O=C(CSc1nc2ccccc2c(=O)n1-c1ccccc1)Nc1ccc(-c2nc3ccc([N+](=O)[O-])cc3[nH]2)cc1`, the growth is 76.9%.

As for `O=C(NCCn1ccnc1)c1ccc(-c2nc3ccc4[nH]ncc4c3c3c2CCCC3)cc1`, the growth is 92.4%.

For the molecule `CCCC(=O)NC(c1cccnc1)c1cc(C(C)(C)C)c2cccnc2c1O` (configuration not stated), the growth is 13.6%.

For `NC(N)=Nc1ccc(Oc2cccc(Nc3ccc(Cl)cc3)c2)cn1`, the growth is 39.1%.

For the molecule `O=C(CN1CCN(c2cc(=O)[nH]c3ccc(F)cc23)CC1)Nc1ccc(Cl)cc1`, the growth is 75.2%.

In the case of `C=C(C=O)[C@@H]1CC[C@]2(C)[C@H](C(=O)C=C3[C@H]4C[C@](C)(C(=O)OC)CC[C@]4(C)CC[C@]32C)[C@@]1(C)CCC#N`, the growth is -91.5% (active).
